Results taken from paper PMC5540273 (PLoS ONE, 2017).

Assays:
Conditions in all cases: concentration: 1 μM, replicates: in singlicate; n = 1
ERK5 = test system: T1, ERK5
T1 construct: gene MAPK7

ERK8 = test system: T2, ERK8
T2 construct: gene MAPK15

ERN1 = test system: ERN1
FAK = test system: T3, FAK
T3 construct: gene PTK2

FER = test system: FER
FES = test system: FES
FGFR1 = test system: FGFR1
FGFR2 = test system: FGFR2
FGFR3 = test system: FGFR3
FGFR4 = test system: FGFR4
FGR = test system: FGR
FLT1 = test system: FLT1
FLT3-autoinhibited = test system: FLT3-autoinhibited
FLT3 = test system: FLT3
FLT4 = test system: FLT4
FRK = test system: FRK
FYN = test system: FYN
GAK = test system: GAK
GCN2(Kin.Dom.2,S808G) = test system: T4, GCN2(Kin.Dom.2,S808G)
T4 construct: gene EIF2AK4

GRK1 = test system: GRK1
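Further: KINOMEscan kinase panel screen.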

SMILES | %Inh (ERK5) | %Inh (ERK8) | %Inh (ERN1) | %Inh (FAK) | %Inh (FER) | %Inh (FES) | %Inh (FGFR1) | %Inh (FGFR2) | %Inh (FGFR3) | %Inh (FGFR4) | %Inh (FGR) | %Inh (FLT1) | %Inh (FLT3-autoinhibited) | %Inh (FLT3) | %Inh (FLT4) | %Inh (FRK) | %Inh (FYN) | %Inh (GAK) | %Inh (GCN2(Kin.Dom.2,S808G)) | %Inh (GRK1)
COc1ccc(-n2cnc3c(N)ncnc32)cc1 [SKF-97236] | 0% | 40% | 0% | 13% | 13% | 0% | 27% | 0% | 0% | 18% | 0% | 24% | 34% | 83% | 22% | 0% | 25% | 27% | 0% | 0%
Cc1nn2c(=O)cc(N3CCOCC3)nc2n1Cc1cccc(Cl)c1Cl [GSK2342769] | 0% | 18% | 0% | 0% | 14% | 6% | 1% | 30% | 15% | 5% | 24% | 27% | 9% | 0% | 34% | 0% | 0% | 1% | 3% | 3%
CCS(=O)(=O)c1ccc(OC)c(Nc2ncc(-c3ccc(F)cc3)o2)c1.Cl [GW591947] | 0% | 0% | 8% | 0% | 29% | 0% | 3% | 0% | 0% | 12% | 0% | 26% | 0% | 0% | 6% | 0% | 9% | 0% | 16% | 0%
CN1C(=O)C(Nc2ccccc2)=C(c2ccccc2)C1=O [SB-300079] | 0% | 2% | 17% | 0% | 0% | 0% | 0% | 0% | 0% | 0% | 0% | 0% | 0% | 0% | 0% | 0% | 0% | 0% | 6% | 26%
Cc1c(Cn2c(C)nn3c(=O)cc(N4CCO[C@H](C)C4)nc23)cccc1C(F)(F)F [GSK2373690] | 0% | 0% | 10% | 0% | 20% | 0% | 5% | 1% | 18% | 3% | 0% | 22% | 0% | 0% | 0% | 35% | 14% | 52% | 3% | 0%
COc1cc(Nc2nccc(N3CCC(NC(=O)C(C)c4ccc(Cl)cc4)C3)n2)cc(OC)c1OC (stereo not drawn) [GSK1379757] | 0% | 0% | 0% | 0% | 2% | 18% | 0% | 45% | 2% | 0% | 26% | 40% | 0% | 25% | 7% | 0% | 0% | 0% | 0% | 0%
COc1cc(OC)cc(-c2cc3cnc(N)nc3nc2NC(=O)NC(C)(C)C)c1 | 2% | 29% | 0% | 0% | 0% | 0% | 97.8% | 96.7% | 96.3% | 54% | 0% | 38% | 0% | 0% | 73% | 0% | 1% | 0% | 3% | 13%
Nc1nc(N)c2nc(-c3ccccc3)[nH]c2n1 [SKF-12778] | 0% | 41% | 11% | 6% | 14% | 0% | 16% | 32% | 21% | 12% | 30% | 18% | 7% | 8% | 22% | 8% | 0% | 30% | 23% | 5%
CC(C)(C)c1ccc(C(=O)Nc2cn3cc(-c4ccccc4)ccc3n2)cc1 | 0% | 20% | 26% | 0% | 0% | 0% | 0% | 1% | 7% | 0% | 0% | 0% | 0% | 35% | 0% | 10% | 0% | 0% | 8% | 25%
COc1cc2nccc(Nc3cccc(Oc4ccccc4)c3)c2cc1OC.Cl [GW284543] | 26% | 13% | 8% | 23% | 30% | 4% | 17% | 26% | 6% | 8% | 25% | 24% | 10% | 6% | 38% | 0% | 36% | 0% | 0% | 0%
O=C(Nc1n[nH]c2nc(-c3ccccc3)c(Cl)cc12)C1CC1 [SB-734909] | 0% | 0% | 24% | 0% | 0% | 0% | 0% | 4% | 5% | 0% | 13% | 9% | 16% | 2% | 0% | 0% | 0% | 0% | 0% | 37%
O=c1cc(N2CCOCC2)nc2n(Cc3ccc(F)c(Cl)c3)ccn12 [GSK2297099] | 2% | 0% | 0% | 0% | 0% | 0% | 0% | 0% | 0% | 0% | 25% | 10% | 2% | 0% | 0% | 0% | 56% | 1% | 2% | 0%
O=C(Nc1ccc2c(c1)OCO2)NC1CCN(c2ccnc(NCc3ccc(F)cc3)n2)CC1 [GSK1379859] | 0% | 0% | 0% | 0% | 8% | 0% | 4% | 0% | 0% | 0% | 9% | 15% | 0% | 0% | 9% | 0% | 31% | 4% | 1% | 0%
COc1cc(Nc2nccc(N3CCC(NC(=O)C4COc5ccccc5O4)C3)n2)cc(OC)c1OC (stereo not drawn) [GSK1379761] | 0% | 0% | 2% | 0% | 17% | 0% | 3% | 30% | 9% | 0% | 33% | 23% | 0% | 37% | 25% | 3% | 29% | 37% | 0% | 0%
Cc1cc(Nc2nc(-c3cccc(C)n3)nc3ccccc23)ccn1 [GW872411] | 3% | 13% | 0% | 0% | 0% | 0% | 12% | 0% | 0% | 0% | 0% | 0% | 0% | 7% | 0% | 0% | 0% | 0% | 0% | 13%
CCC(=O)c1c(-c2ccccc2)c2cc(Cl)ccc2c(=O)n1Cc1cc(S(C)(=O)=O)n(CC(F)F)n1 | 0% | 6% | 0% | 0% | 0% | 0% | 0% | 4% | 0% | 0% | 0% | 0% | 0% | 0% | 0% | 0% | 0% | 0% | 0% | 12%
O=C1NC(=O)C(c2ccccc2)=C1Nc1cccc(O)c1 [SB-390534] | 0% | 0% | 0% | 0% | 0% | 0% | 11% | 0% | 10% | 1% | 0% | 2% | 5% | 26% | 0% | 0% | 0% | 11% | 0% | 13%
COc1cccc(C2=C(N(C)c3ccccc3)C(=O)NC2=O)c1 [SB-334865] | 0% | 0% | 0% | 0% | 0% | 0% | 0% | 0% | 3% | 19% | 13% | 16% | 0% | 0% | 0% | 5% | 13% | 0% | 0% | 5%
